Source: PubChem BioAssay
For part of these data: Measured potencies and affinities stand elsewhere. Active and inactive are the calls of the source. Unless noted, no rule for the calls is given here.

Assays:
[1] = antimalarial activity against Dd2 strain (AID 2302;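 active = growth inhibition above 50% at the single 2 µM test dose, taken to imply half-maximal potency below 2 µM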;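 also: 0% = DMSO untreated growth and 100% = chloroquine plus artemisinin killed control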); conditions: P. falciparum Dd2 in RBCs, LDH growth readout, 72 h; at 2 µM; active compounds read high
[2] = human hepatoma cell viability loss – ATP luminescence, cytotoxicity control for P. falciparum antimalarial project, primary screen (AID 2303;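 active = inhibition above 50%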;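 also: 0% = DMSO wells and 100% = digitonin-killed cells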); conditions: HepG2 viability, 24-48 h, at 10 µM, active compounds read high
[3] = target: L-lactate dehydrogenase (Plasmodium falciparum (isolate CDC / Honduras)) (UniProt Q27743); experiment: PfLDH activity inhibition – cell lysate, 3D7 strain, counter-screen for P. falciparum growth inhibition project (AID 2304);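 also: 0% = vehicle and 100% = reference inhibitor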; conditions: P. falciparum 3D7 crude extract, LDH APAD/NBT absorbance; at 2 µM; active compounds read high
[4] = inhibition of 3D7 malaria parasite growth – strain 3D7 (AID 2306);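 also: 0% = DMSO wells and 100% = chloroquine plus artemisinin control wells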; conditions: P. falciparum 3D7 erythrocytic growth, LDH absorbance, 72 h; at 2 µM; active compounds read high
[5] = target: Calcium-dependent protein kinase 1 (Plasmodium falciparum (isolate 3D7)) (UniProt P62344); experiment: PfCDPK1 kinase inhibitors, biochemical, TCAMS library (AID 1159585; cut-off not given, nearly all actives have IC50 up to about 0.98 µM;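 also: inhibitors leave more ATP so luminescence rises with inhibition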); conditions: recombinant PfCDPK1, Kinase-Glo ATP depletion luminescence
[6] = target: Plasmodium falciparum protein kinase 6 (PK6, PF3D7_1337100) (UniProt Q8IDW1); experiment: PfPK6 kinase inhibitors, biochemical, TCAMS library (AID 1159586); conditions: recombinant PfPK6, Kinase-Glo ATP depletion luminescence
[7] = target: Protein kinase 7 (PK7), Plasmodium falciparum 3D7 (PF3D7_0213400) (UniProt Q7YTF7); experiment: inhibition of Plasmodium PK7 catalytic activity – biochemical, TCAMS antimalarial set, Kinase-Glo luminescence (AID 1159587); conditions: recombinant PfPK7, Kinase-Glo ATP depletion luminescence
[8] = target: Calcium-dependent protein kinase 4 (Plasmodium falciparum (isolate 3D7)) (UniProt Q8IBS5); experiment: PfCDPK4 kinase inhibitors, biochemical, TCAMS library (AID 1159588; cut-off not given, nearly all actives have IC50 up to about 0.91 µM); conditions: recombinant PfCDPK4, Kinase-Glo ATP depletion luminescence
Chain of Calcium-dependent protein kinase 4 (Plasmodium falciparum (isolate 3D7)) (Q8IBS5 whole entry, looked up): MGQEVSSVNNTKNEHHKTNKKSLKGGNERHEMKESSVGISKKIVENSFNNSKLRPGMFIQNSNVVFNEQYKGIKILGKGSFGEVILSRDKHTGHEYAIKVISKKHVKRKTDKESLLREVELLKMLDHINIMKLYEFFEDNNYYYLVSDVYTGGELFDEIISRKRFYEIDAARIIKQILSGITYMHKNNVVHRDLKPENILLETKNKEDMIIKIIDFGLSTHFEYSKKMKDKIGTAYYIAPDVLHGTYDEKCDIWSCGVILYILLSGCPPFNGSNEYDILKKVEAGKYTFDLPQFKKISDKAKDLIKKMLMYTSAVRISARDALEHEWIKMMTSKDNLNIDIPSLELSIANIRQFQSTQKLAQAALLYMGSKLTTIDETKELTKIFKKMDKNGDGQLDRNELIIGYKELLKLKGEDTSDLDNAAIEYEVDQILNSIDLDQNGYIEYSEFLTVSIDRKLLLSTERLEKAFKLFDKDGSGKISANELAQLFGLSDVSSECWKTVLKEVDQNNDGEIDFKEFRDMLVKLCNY

Chain of Plasmodium falciparum protein kinase 6 (PK6, PF3D7_1337100) (Q8IDW1 1-305): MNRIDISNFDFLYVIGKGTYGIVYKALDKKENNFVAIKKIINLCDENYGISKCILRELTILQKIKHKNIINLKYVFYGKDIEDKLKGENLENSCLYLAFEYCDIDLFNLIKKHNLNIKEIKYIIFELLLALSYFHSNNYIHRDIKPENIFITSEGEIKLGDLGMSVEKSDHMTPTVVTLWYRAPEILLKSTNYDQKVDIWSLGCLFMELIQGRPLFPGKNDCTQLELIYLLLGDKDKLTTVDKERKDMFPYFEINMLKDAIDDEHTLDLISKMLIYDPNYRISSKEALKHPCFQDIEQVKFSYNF
Chain of L-lactate dehydrogenase (Plasmodium falciparum (isolate CDC / Honduras)) (Q27743 whole entry, looked up): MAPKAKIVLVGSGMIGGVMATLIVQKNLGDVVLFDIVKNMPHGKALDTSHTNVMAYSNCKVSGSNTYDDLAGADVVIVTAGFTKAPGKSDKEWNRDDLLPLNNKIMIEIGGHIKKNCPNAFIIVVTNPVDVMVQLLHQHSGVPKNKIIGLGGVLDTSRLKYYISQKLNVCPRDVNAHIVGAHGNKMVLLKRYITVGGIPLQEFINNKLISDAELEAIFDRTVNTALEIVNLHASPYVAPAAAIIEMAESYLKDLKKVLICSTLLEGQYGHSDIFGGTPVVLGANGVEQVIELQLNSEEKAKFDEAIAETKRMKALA
Chain of Calcium-dependent protein kinase 1 (Plasmodium falciparum (isolate 3D7)) (P62344 whole entry, looked up): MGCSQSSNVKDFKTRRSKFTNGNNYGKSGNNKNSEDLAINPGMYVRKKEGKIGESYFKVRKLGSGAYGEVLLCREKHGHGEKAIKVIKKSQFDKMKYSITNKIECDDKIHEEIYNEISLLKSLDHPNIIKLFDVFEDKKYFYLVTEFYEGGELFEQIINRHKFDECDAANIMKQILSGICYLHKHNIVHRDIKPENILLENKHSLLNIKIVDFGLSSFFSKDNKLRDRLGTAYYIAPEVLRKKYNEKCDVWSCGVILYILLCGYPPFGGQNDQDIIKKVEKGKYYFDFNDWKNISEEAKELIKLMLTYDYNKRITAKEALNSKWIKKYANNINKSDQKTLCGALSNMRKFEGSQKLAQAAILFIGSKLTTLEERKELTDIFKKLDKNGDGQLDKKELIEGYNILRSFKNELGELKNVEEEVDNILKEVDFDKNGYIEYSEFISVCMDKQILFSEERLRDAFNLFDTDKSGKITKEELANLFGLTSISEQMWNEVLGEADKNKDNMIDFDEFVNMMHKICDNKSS
Chain of Protein kinase 7 (PK7), Plasmodium falciparum 3D7 (PF3D7_0213400) (Q7YTF7 1-343): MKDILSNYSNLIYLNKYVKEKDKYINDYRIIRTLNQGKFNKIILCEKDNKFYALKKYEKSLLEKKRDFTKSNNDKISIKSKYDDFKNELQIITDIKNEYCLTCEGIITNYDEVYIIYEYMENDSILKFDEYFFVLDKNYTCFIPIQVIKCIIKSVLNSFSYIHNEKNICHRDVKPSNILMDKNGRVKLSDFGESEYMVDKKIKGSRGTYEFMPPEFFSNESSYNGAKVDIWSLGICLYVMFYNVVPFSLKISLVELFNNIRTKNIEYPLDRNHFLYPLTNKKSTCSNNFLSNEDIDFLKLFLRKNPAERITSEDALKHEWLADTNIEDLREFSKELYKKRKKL

Cc1noc(C)c1-c1ccc2c(Nc3ccccc3N3CCOCC3)c(C(=O)NCc3ccccc3)cnc2c1
inactive: growth inhibition [1] 6% | inhibition [2] 23% | inhibition [3] -2% | outcome [5] | outcome [6] | outcome [7] | outcome [8]
active: growth inhibition [4] 91%

O=C(O)CCCN1CCCC(=C(c2ccccc2)c2ccccc2)C1
active: growth inhibition [4] 82%
inactive: growth inhibition [1] 2% | inhibition [2] -5% | inhibition [3] 0% | outcome [5] | outcome [6] | outcome [7] | outcome [8]

CC(C)c1cc(Oc2c(I)cc(CCNCc3ccccc3)cc2I)ccc1O
inactive: inhibition [2] 42% | inhibition [3] 4% | outcome [5] | outcome [6] | outcome [7] | outcome [8]
active: growth inhibition [1] 54% | growth inhibition [4] 95%

COc1ccc2nc(C)cc(Nc3ccc(Oc4ccc(Cl)cc4)c(Cl)c3)c2c1
active: growth inhibition [1] 100% | growth inhibition [4] 101%
inactive: inhibition [2] 48% | inhibition [3] -2% | outcome [5] | outcome [6] | outcome [7] | outcome [8]

O=C(c1cc2ccccc2o1)N1CCc2cc3nccc(N4CCN5CCC[C@H]5C4)c3cc21
active: growth inhibition [1] 101% | inhibition [2] 62% | growth inhibition [4] 99%
inactive: inhibition [3] 2% | outcome [5] | outcome [6] | outcome [7] | outcome [8]

Cc1c(-c2ccc(C(=O)NC3CC(C)(C)NC(C)(C)C3)cc2)[nH]c2cc(Cl)c(Cl)cc12
inactive: inhibition [2] 34% | inhibition [3] 0% | outcome [5] | outcome [6] | outcome [7] | outcome [8]
active: growth inhibition [1] 68% | growth inhibition [4] 98%

Fc1ccc(OC2CN(c3nccc(NCc4ccccc4Cl)n3)C2)cc1
inactive: inhibition [2] -2% | inhibition [3] 6% | outcome [5] | outcome [6] | outcome [7] | outcome [8]
active: growth inhibition [1] 99% | growth inhibition [4] 98%

COc1ccc(Nc2nccc(-c3ccc4ccnc(NCCCCN)c4c3)n2)cc1
inactive: growth inhibition [1] 47% | inhibition [2] 15% | inhibition [3] 6% | outcome [5] | outcome [6] | outcome [7] | outcome [8]
active: growth inhibition [4] 95%

CN(C)CCCc1cc(NC(=O)Nc2cccc(Cl)c2Cl)ccc1I
active: growth inhibition [4] 102%
inactive: growth inhibition [1] 45% | inhibition [2] 12% | inhibition [3] 1% | outcome [5] | outcome [6] | outcome [7] | outcome [8]

CC(C)c1cc2c(ccc3nc(N)nc(N)c32)[nH]1
inactive: growth inhibition [1] 4% | inhibition [2] 49% | inhibition [3] 2% | outcome [5] | outcome [6] | outcome [7] | outcome [8]
active: growth inhibition [4] 93%

COc1c(C2CCN(CCCCNC(=O)c3ccc(-c4ccc(C(F)(F)F)cc4)c(C(=O)OC(C)C)c3)CC2)ccc2c1CCCC2
inactive: growth inhibition [1] 30% | inhibition [2] 24% | inhibition [3] 0% | outcome [5] | outcome [6] | outcome [7] | outcome [8]
active: growth inhibition [4] 90%

COc1cc(NC(=O)c2c(-c3c(F)cccc3Cl)noc2C)c(OC)cc1Cl
inactive: growth inhibition [1] 17% | inhibition [2] -12% | inhibition [3] 5% | outcome [5] | outcome [6] | outcome [7] | outcome [8]
active: growth inhibition [4] 89%

Cc1cc(-c2cccc(CNC3CCN(C)CC3)c2)ccc1S(=O)(=O)NCc1ccccc1
active: growth inhibition [1] 90% | inhibition [2] 53% | growth inhibition [4] 99%
inactive: inhibition [3] 4% | outcome [5] | outcome [6] | outcome [7] | outcome [8]

O=C(Nc1ccc(I)cc1)Nc1ccc(Cn2ncc(N3CCCNCC3)c(Cl)c2=O)cc1
active: growth inhibition [4] 86%
inactive: growth inhibition [1] 30% | inhibition [2] 35% | inhibition [3] 0% | outcome [5] | outcome [6] | outcome [7] | outcome [8]

O=C(NCCN1CCC(NC(=O)c2ccc(-c3ccccn3)s2)CC1)c1ccc(Cl)c(Cl)c1
inactive: growth inhibition [1] 48% | inhibition [2] 24% | inhibition [3] -5% | outcome [5] | outcome [6] | outcome [7] | outcome [8]
active: growth inhibition [4] 97%

CC(C)CCNC(=O)C1Cc2c([nH]c3ccc(Br)cc23)C2(CCN(CCc3ccccc3)CC2)N1 (stereo not drawn)
inactive: inhibition [2] 25% | inhibition [3] 2% | outcome [5] | outcome [6] | outcome [7] | outcome [8]
active: growth inhibition [1] 61% | growth inhibition [4] 101%

CC1(C)[C@H]2C=C(CN3CCC(NC(=O)Nc4ccc(Cl)c(Cl)c4)CC3)[C@@H]1CC2
inactive: growth inhibition [1] 33% | inhibition [2] 28% | inhibition [3] 2% | outcome [5] | outcome [6] | outcome [7] | outcome [8]
active: growth inhibition [4] 101%

O=C(NC(=O)c1ccccc1O)c1ccccc1O
inactive: inhibition [2] -5% | inhibition [3] -2% | outcome [5] | outcome [6] | outcome [7] | outcome [8]
active: growth inhibition [1] 79% | growth inhibition [4] 97%

COc1ccc(C2C(C(=O)Nc3ccc4c(c3)OCO4)c3cc(OC)c(OC)cc3C(=O)N2C)cc1 (stereo not drawn)
active: growth inhibition [1] 54% | growth inhibition [4] 89%
inactive: inhibition [2] 12% | inhibition [3] -4% | outcome [5] | outcome [6] | outcome [7] | outcome [8]

O=C(Cn1c(CCc2cccc(F)c2F)nc(=O)c2ccccc21)N(Cc1ccc(-c2ccc(C(F)(F)F)cc2)cc1)C1CCN(C2CCSCC2)CC1
active: growth inhibition [1] 93% | inhibition [2] 97% | growth inhibition [4] 99%
inactive: inhibition [3] 0% | outcome [5] | outcome [6] | outcome [7] | outcome [8]

Nc1c2c(nc3ccc(NC(=O)c4ccc([N+](=O)[O-])cc4)cc13)CCCC2
inactive: inhibition [2] 19% | inhibition [3] 0% | outcome [5] | outcome [6] | outcome [7] | outcome [8]
active: growth inhibition [1] 72% | growth inhibition [4] 102%

COc1cc(C)c(C(O)CNC(C)CCc2ccccc2)cc1C (stereo not drawn)
active: growth inhibition [1] 98% | growth inhibition [4] 98%
inactive: inhibition [2] 1% | inhibition [3] -2% | outcome [5] | outcome [6] | outcome [7] | outcome [8]

CN(c1ccc2c(c1)nc(Nc1ccc(Cl)cc1)n2C)c1ccnc(Nc2ccc(CS(C)(=O)=O)cc2)n1
active: growth inhibition [1] 52% | inhibition [2] 91% | growth inhibition [4] 97%
inactive: inhibition [3] -7% | outcome [5] | outcome [6] | outcome [7] | outcome [8]

N#CNC(=NCCCSc1csc(N=C(N)N)n1)NCCCCCCCCN=C(NC#N)NCCSCc1csc(N=C(N)N)n1
inactive: growth inhibition [1] 24% | inhibition [2] -1% | inhibition [3] -4% | outcome [5] | outcome [6] | outcome [7] | outcome [8]
active: growth inhibition [4] 91%

Nc1ncc(-c2ccsc2)c2ccc(-c3cnc[nH]3)cc12
inactive: inhibition [2] 31% | inhibition [3] -7% | outcome [5] | outcome [6] | outcome [7] | outcome [8]
active: growth inhibition [1] 70% | growth inhibition [4] 100%

CCC(CO)NCC(O)Cn1c2ccc(Br)cc2c2cc(Br)ccc21 (stereo not drawn)
active: growth inhibition [1] 87% | growth inhibition [4] 100%
inactive: inhibition [2] 18% | inhibition [3] -6% | outcome [5] | outcome [6] | outcome [7] | outcome [8]

CN(C)CCCOc1cccc(NC(=O)Nc2ccc(Cl)c(Cl)c2)c1
active: growth inhibition [4] 90%
inactive: growth inhibition [1] 8% | inhibition [2] 6% | inhibition [3] -1% | outcome [5] | outcome [6] | outcome [7] | outcome [8]

CCOc1ccc(-c2nonc2NC(=O)c2ccc(OC(C)C)cc2)cc1OCC
active: growth inhibition [1] 100% | growth inhibition [4] 100%
inactive: inhibition [2] 13% | inhibition [3] -2% | outcome [5] | outcome [6] | outcome [7] | outcome [8]

O=C(Cc1cnc[nH]1)Nc1ccc(-c2ccc(-c3nc4ccccc4[nH]3)s2)cc1
inactive: growth inhibition [1] 34% | inhibition [2] 44% | inhibition [3] 1% | outcome [5] | outcome [6] | outcome [7] | outcome [8]
active: growth inhibition [4] 90%

O=C(/C=C/c1ccc(C(F)(F)F)cc1)NCCCCCN1CCC(c2c[nH]c3ccccc23)CC1
inactive: growth inhibition [1] 22% | inhibition [3] 1% | outcome [5] | outcome [6] | outcome [7] | outcome [8]
active: inhibition [2] 96% | growth inhibition [4] 101%

CN(C1CCC(NC(=O)/C=C/c2ccccc2)CC1)C1CC2(CCN(C(=O)OC(C)(C)C)CC2)c2ccccc21 (stereo not drawn)
active: growth inhibition [1] 95% | growth inhibition [4] 95%
inactive: inhibition [2] 16% | inhibition [3] 5% | outcome [5] | outcome [6] | outcome [7] | outcome [8]

CCOC(=O)C(C(C)=O)C(c1ccccc1)C(C(C)=O)C(=O)OCC (stereo not drawn)
inactive: growth inhibition [1] 14% | inhibition [2] 6% | inhibition [3] 2% | outcome [5] | outcome [6] | outcome [7] | outcome [8]
active: growth inhibition [4] 95%

Cc1ccc(CNC(=O)[C@H](Cc2ccccc2)Nc2cc(C)nc(NCCc3ccc(F)cc3)n2)cc1
active: growth inhibition [4] 98%
inactive: growth inhibition [1] 22% | inhibition [2] 10% | inhibition [3] -3% | outcome [5] | outcome [6] | outcome [7] | outcome [8]

C=C[C@]1(C)C[C@@H](OC(=O)c2n[nH]c3ccccc3c2=O)[C@]2(C)[C@H](C)CC[C@]3(CCC(=O)[C@H]32)[C@@H](C)[C@@H]1O
active: growth inhibition [1] 84% | growth inhibition [4] 96%
inactive: inhibition [2] -6% | inhibition [3] 0% | outcome [5] | outcome [6] | outcome [7] | outcome [8]

CCCCCN1CCCC1CNS(=O)(=O)c1cccc(C(=O)Nc2cccc(C(F)(F)F)c2)c1 (stereo not drawn)
inactive: growth inhibition [1] 12% | inhibition [2] 15% | inhibition [3] 4% | outcome [5] | outcome [6] | outcome [7] | outcome [8]
active: growth inhibition [4] 96%

CN1CCc2cc(CN3C[C@]4(C)C[C@H]3CC(C)(C)C4)c(O)cc2C(c2ccccc2)C1 (stereo partly drawn)
inactive: inhibition [2] -4% | inhibition [3] -3% | outcome [5] | outcome [6] | outcome [7] | outcome [8]
active: growth inhibition [1] 88% | growth inhibition [4] 98%
